Test results: PubChem BioAssay (Tox21)
Several values for one entry are separate records, joined by “and”; a condition that tells them apart may be missing. Identical values can stand only once. Records with an inconclusive call do not appear. Activity calls are given as the source filed them. Unless noted, calls come from the whole dose curve; as a rule, active = well fitted curve in the direction sought with a large enough effect in the repeat runs; inconclusive = weak or mixed curves; inactive = no such curve, though single readings can be large; an effect the other way counts as inactive or inconclusive.

How the values were obtained:
[1] = qHTS assay for small molecules that induce genotoxicity in human embryonic kidney cells expressing luciferase-tagged ATAD5 (AID 651632); note: nearly all actives have a fitted effect of over 15% in size; note: potency is the fitted concentration of half-maximal effect
Outline: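 ATAD5-luc HEK293T, 2,000 cells/well; cpd or DMSO pin-transferred; 16 hr, 37C/5% CO2; Amplite 30 min RT; luminescence.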

[2] = qHTS assay for small molecule agonists of the p53 signaling pathway - cell viability (AID 651633; calls by dose curve; note: nearly all actives have a fitted effect of over 30% in size; note: potency is the fitted concentration of half-maximal effect)
Outline: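 Viability counter-read: CellTiter-Glo luminescence (30 min, room temperature) in the same p53RE-bla plates. These plates had been exposed to compounds for 16 h at 37 C.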

[3] = qHTS assay for small molecules that induce genotoxicity in human embryonic kidney cells expressing luciferase-tagged ATAD5 - cell viability (AID 651634; calls by dose curve; note: nearly all actives have a fitted effect of over 25% in size; note: potency is the fitted concentration of half-maximal effect)
Outline: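 Fluorescence from CellTiter-Fluor, reporting protease activity within live cells, served as the viability read-out. HEK293T cells carrying luciferase-tagged ATAD5 had been treated with compound for 15.5 hr at 37C.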

[4] = qHTS assay for small molecule disruptors of the mitochondrial membrane potential - cell viability (AID 720634; calls by dose curve; note: nearly all actives have a fitted effect of over 20% in size; note: potency is the fitted concentration of half-maximal effect)
Outline: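 Cells: HepG2, 2,000/well, attached overnight. Compound 1 hr, 37 C/5% CO2. +m-MPI dye, +CellTiter-Glo 30 min RT. Readout: luminescence (ATP).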

[5] = qHTS assay for small molecule disruptors of the mitochondrial membrane potential (AID 720635); note: potency is the fitted concentration of half-maximal effect
Outline: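 Mitochondrial membrane potential tracked with Mito-MPS dye, red aggregates (ex 540/em 590 nm) against green monomers (ex 490/em 535 nm). Compound treatment 1 hr at 37C, dye 30 min in HepG2.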

[6] = qHTS assay to test for compound auto fluorescence at 590 nm (red) in HepG2 cells (AID 720674)
Outline: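 Red autofluorescence (Ex/Em 540/590 nm, Rose Bengal sodium equivalents) was measured in HepG2 cells, 2,000 per well in MEM plus 10% FBS, plated overnight at 37 C. Readings were taken 1 hr after adding 23 nL compound or DMSO, at 37 C and 5% CO2.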

[7] = qHTS assay to test for compound auto fluorescence at 535 nm (green) in HepG2 cells (AID 720675)
[8] = qHTS assay to test for compound auto fluorescence at 460 nm (blue) in HEK293 cells (AID 720678)
Outline: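 Triamterene serves as the blue fluorophore standard. Compound signal at 405/460 nm is read in HEK293 wells (2,000 cells, 10% dialyzed FBS) after overnight treatment at 37C.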

[9] = qHTS assay to test for compound auto fluorescence at 590 nm (red) in HEK293 cells (AID 720679)
Outline: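 We plated HEK293 cells in 10% dialyzed FBS medium, let them adhere for 4-5 hr, then added 23 nL compound. Overnight at 37C and 5% CO2 preceded fluorescence measurement at 540/590nm.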

[10] = qHTS assay to test for compound auto fluorescence at 535 nm (green) in HEK293 cells (AID 720680)
[11] = qHTS assay to test for compound auto fluorescence at 460 nm (blue) in HEK293 cell free culture (AID 720681)
Outline: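 Blue fluorescence (Ex 405/Em 460 nm, triamterene-equivalent) was read immediately after pin transfer of compound or DMSO into medium (DMEM, 10% FBS) without cells.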

[12] = qHTS assay to test for compound auto fluorescence at 535 nm (green) in HEK293 cell free culture (AID 720682)
Outline: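 Compounds were pin-transferred into cell-free DMEM with 10% FBS, and green fluorescence was read at excitation 485 nm and emission 535 nm. Intensities were expressed as fluorescein-equivalent values.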

[13] = qHTS assay to test for compound auto fluorescence at 590 nm (red) in HEK293 cell free culture (AID 720683)
Outline: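 Red-channel autofluorescence of compounds in culture medium (DMEM, 10% FBS), no cells, measured at 540/590 nm. Rose Bengal sodium is the reference fluorophore for equivalence.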

[14] = qHTS assay to test for compound auto fluorescence at 590 nm (red) in HepG2 cell free culture (AID 720684)
Outline: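 Steps: dispense MEM/10% FBS medium, no cells; pin compound or DMSO vehicle; read red channel, Ex/Em 540/590 nm. Output given as Rose Bengal sodium equivalents.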

[15] = qHTS assay to test for compound auto fluorescence at 460 nm (blue) in HepG2 cell free culture (AID 720685)
Outline: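 Compound (23 nL) or DMSO pinned into cell-free MEM with 10% FBS; blue fluorescence read at 405/460 nm excitation/emission, expressed as auto-fluorescence equivalency to triamterene.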

[16] = qHTS assay to test for compound auto fluorescence at 535 nm (green) in HepG2 cell free culture (AID 720686)
[17] = qHTS assay to test for compound auto fluorescence at 460 nm (blue) in HepG2 cells (AID 720687)
Outline: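 Blue-channel autofluorescence (Ex/Em 405/460 nm, triamterene-equivalent) was measured after 1 hr compound exposure at 37 C, 5% CO2. Cells were HepG2, plated overnight at 37 C in MEM plus 10% FBS.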

[18] = biological target: Glucocorticoid receptor (Homo sapiens) (UniProt P04150); experiment: qHTS assay to identify small molecule agonists of the glucocorticoid receptor (GR) signaling pathway (AID 720691; active = well fitted activation curve with a large enough effect in the signal ratio in the repeat runs, not every such curve was filed as active; the % refers to the signal ratio)
Sequence of Glucocorticoid receptor (Homo sapiens) (P04150 whole entry, looked up): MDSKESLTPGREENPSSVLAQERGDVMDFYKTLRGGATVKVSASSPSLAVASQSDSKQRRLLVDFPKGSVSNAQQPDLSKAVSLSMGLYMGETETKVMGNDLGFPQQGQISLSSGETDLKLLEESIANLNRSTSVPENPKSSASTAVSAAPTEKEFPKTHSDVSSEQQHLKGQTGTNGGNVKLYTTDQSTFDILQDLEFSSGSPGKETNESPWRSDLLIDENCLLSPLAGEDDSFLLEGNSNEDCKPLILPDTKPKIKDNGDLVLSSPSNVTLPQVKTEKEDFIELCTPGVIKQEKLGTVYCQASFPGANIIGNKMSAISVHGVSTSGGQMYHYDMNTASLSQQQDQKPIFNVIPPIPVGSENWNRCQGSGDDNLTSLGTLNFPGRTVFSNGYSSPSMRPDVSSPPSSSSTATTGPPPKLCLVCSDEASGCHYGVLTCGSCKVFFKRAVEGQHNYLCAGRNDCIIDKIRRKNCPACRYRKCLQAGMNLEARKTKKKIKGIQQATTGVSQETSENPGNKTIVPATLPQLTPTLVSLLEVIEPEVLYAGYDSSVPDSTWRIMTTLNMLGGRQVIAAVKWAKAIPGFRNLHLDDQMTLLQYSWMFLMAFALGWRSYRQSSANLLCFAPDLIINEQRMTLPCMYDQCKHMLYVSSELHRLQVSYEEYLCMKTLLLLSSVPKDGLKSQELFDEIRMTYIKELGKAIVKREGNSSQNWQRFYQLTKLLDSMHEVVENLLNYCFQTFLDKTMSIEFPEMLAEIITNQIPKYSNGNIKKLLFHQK
Outline: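 Fluorescence intensity from LiveBLAzer B/G FRET substrate (2 h, room temperature) reports beta-lactamase expression driven by the glucocorticoid response element in GR-bla HeLa cells after 18 h compound exposure at 37 C.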

[19] = biological target: Glucocorticoid receptor (Homo sapiens) (UniProt P04150); experiment: qHTS assay to identify small molecule antagonists of the glucocorticoid receptor (GR) signaling pathway (AID 720692; active = well fitted inhibition curve with a large enough effect in the signal ratio in the repeat runs, not every such curve was filed as active; the % refers to the signal ratio; note: potency is the fitted concentration of half-maximal effect)
Outline: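 HeLa GR-bla cells; cmpd + dex 5 nM final, 18 h 37 C; LiveBLAzer B/G FRET substrate 2 h RT; fluorescence intensity read. Antagonist mode, qHTS.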

[20] = qHTS assay for small molecule agonists of the p53 signaling pathway (AID 651631; calls by dose curve; note: nearly all actives have a fitted effect of over 15% in size)
Outline: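 Readout was fluorescence from the LiveBLAzer FRET substrate, applied for 2 h at room temperature after 16 h compound exposure at 37 °C. Cells were the p53RE-bla HCT-116 line, with beta-lactamase driven by p53 response elements.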

Measured: Potency

CCC(C)(c1ccc(O)cc1)c1ccc(O)cc1
active: [5] 7.69 µM and 9.69 µM
not listed: [18] | [19] | [20]
inactive: all other assays above

Cc1cc(C)cc(C)c1
not listed: [2] | [18] | [19] | [20]
inactive: all other assays above

CCCCCc1cc(O)cc(O)c1
active: [4] 61.1 µM | [5] 9.73 µM and 7.7 µM
not listed: [3] | [10] | [12] | [18] | [19] | [20]
inactive: all other assays above

NC(=S)Nc1ccccc1
not listed: [4] | [5] | [7] | [12] | [14] | [20]
inactive: all other assays above

Cc1ccc(N)c(N)c1
active: [1] 68.8 µM and 68.6 µM
not listed: [5] | [7] | [20]
inactive: all other assays above

Oc1ccc(-c2ccccc2)cc1
active: [4] 53.8 µM and 48.6 µM | [5] 24 µM and 13.7 µM
not listed: [7] | [14] | [19] | [20]
inactive: all other assays above

Cc1cccc(N)c1N
active: [5] 21 µM and 17.2 µM
not listed: [14] | [20]
inactive: all other assays above

c1ccc(-c2cccc(-c3ccccc3)c2)cc1
not listed: [1] | [3] | [4] | [5] | [7] | [10] | [18] | [19]
inactive: all other assays above

Cc1ccc2c(c1N)C(=O)c1ccccc1C2=O
active: [1] 13.5 µM and 9.69 µM | [3] 12.2 µM | [5] 480 nM and 386 nM
not listed: [4] | [19] | [20]
inactive: all other assays above

c1cc(OCC2CO2)ccc1Cc1ccc(OCC2CO2)cc1 (configuration not stated)
active: [2] 54.7 µM
not listed: [5] | [10] | [19] | [20]
inactive: all other assays above

ClC1C(Cl)C(Cl)C(Cl)C(Cl)C1Cl (configuration not stated)
not listed: [1] | [5] | [10] | [12] | [18] | [19]
inactive: all other assays above

CC(C)=CC1C(C(=O)OCc2coc(Cc3ccccc3)c2)C1(C)C (configuration not stated)
active: [5] 48.6 µM and 61.1 µM | [19] 21.8 µM
not listed: [4] | [14] | [20]
inactive: all other assays above

O=C(NC(=O)c1c(F)cccc1F)Nc1ccc(Cl)cc1
not listed: [7] | [12] | [18] | [19] | [20]
inactive: all other assays above

N#Cc1cc(Br)c(O)c(Br)c1
active: [4] 11.7 µM | [5] 13.7 µM and 4.17 µM
not listed: [7] | [10] | [12] | [14] | [19] | [20]
inactive: all other assays above
